VP16 counter: VP16 counterscreen qHTS for inhibitors of ROR gamma transcriptional activity. Drosophila S2 Gal4-VP16 UAS-luciferase, luminescence, 20 h. Potency, µM (series often up to 53.6 µM), for the others: at the top dose activity, negative = inhibition, usual class: inhibitors. 310,000 compounds, 3.5% hits. AID 2546, 2010;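 further: Gal4-VP16 expression switched on by copper sulfate through the metallothionein promoter; nearly all actives have a fitted effect of over 50% in size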
RORgamma inh: qHTS for inhibitors of ROR gamma transcriptional activity; Nuclear receptor ROR-gamma (Mus musculus), P51450; 310,000 compounds, 5.4% hits; Potency, µM (series often up to 53.6 µM), without a hit: top-dose activity change, negative = inhibition, most hits filed as inhibitors; Drosophila S2 Gal4-RORgamma UAS-luciferase reporter, 20 h; further: nearly all actives have a fitted effect of over 60% in size
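Stable Schneider cell line, Gal4 DNA-binding domain fused to ROR gamma, UAS-luciferase. Cmpd 1 hr RT → CuSO4 700 uM final → 20 hr RT → luciferase reagent 10 min → luminescence.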
TDP1 inh: qHTS Assay for Inhibitors of Tyrosyl-DNA Phosphodiesterase (TDP1). Tyrosyl-DNA phosphodiesterase 1 (Homo sapiens), Q9NUW8. recombinant TDP1, AlphaScreen DNA substrate cleavage. Potency, µM (highest dose often 130 µM), without a hit: at the top dose activity change, negative = inhibition, usual class: inhibitors. 350,000 compounds, 0.28% hits; further: nearly all actives have a fitted effect of over 40% in size
Target sequence (Q9NUW8 whole entry, looked up): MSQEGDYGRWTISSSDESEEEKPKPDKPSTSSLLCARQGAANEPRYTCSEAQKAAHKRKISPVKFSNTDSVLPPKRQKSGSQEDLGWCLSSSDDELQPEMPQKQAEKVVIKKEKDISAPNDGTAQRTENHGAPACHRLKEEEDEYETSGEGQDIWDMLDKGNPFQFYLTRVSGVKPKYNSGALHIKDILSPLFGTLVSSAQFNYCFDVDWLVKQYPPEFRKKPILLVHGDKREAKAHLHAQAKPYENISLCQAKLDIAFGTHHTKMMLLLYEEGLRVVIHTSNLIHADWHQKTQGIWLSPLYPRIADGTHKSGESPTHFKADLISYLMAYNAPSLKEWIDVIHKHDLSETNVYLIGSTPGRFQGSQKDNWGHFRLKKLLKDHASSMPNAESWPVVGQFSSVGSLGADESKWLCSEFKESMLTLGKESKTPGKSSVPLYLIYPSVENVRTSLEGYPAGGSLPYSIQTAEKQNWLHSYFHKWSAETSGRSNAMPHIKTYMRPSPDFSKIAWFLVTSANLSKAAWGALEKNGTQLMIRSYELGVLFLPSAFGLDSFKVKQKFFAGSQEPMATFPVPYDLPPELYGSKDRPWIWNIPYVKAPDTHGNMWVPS
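Enzyme-compound mixtures sat 15 min at room temperature, followed by a 5 min reaction with 15 nM final substrate and 10 min with AlphaScreen beads. Recombinant human Tdp1 was used at 1 nM final.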
TDP1 cell noCPT: qHTS for Inhibitors of human tyrosyl-DNA phosphodiesterase 1 (TDP1): qHTS in cells in absence of CPT; DT40 Tdp1-/- hTDP1 cells, no CPT, ATP luminescence, 48 h; Potency, µM (titrated, usually from 46.2 µM), inactives show at the top dose activity change, negative = growth inhibition, hits mostly inhibitors; 420,000 compounds, 15% hits; further: nearly all actives have a fitted effect of over 55% in size
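Seeded 400 DT40-hTDP1 cells/well (vehicle DMSO, no 20 nM CPT); pinned compounds; ≥48 hr at 37 °C; CellTiter-Glo luminescence as viability measure.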
DT40 TDP1 CPT: qHTS for Inhibitors of human tyrosyl-DNA phosphodiesterase 1 (TDP1): qHTS in cells in presence of CPT; chicken DT40 Tdp1-/-;hTDP1 cells + 20 nM CPT, ATP luminescence, 48 h; Potency, µM (top dose mostly 46.2 µM), for inactives: top-dose activity change, negative = growth inhibition, usual class: inhibitors; 420,000 compounds, 12% hits; AID 686979, 2013; further: nearly all actives have a fitted effect of over 55% in size
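Chicken DT40 Tdp1-/- cells complemented with human TDP1, 400 cells/well, exposed to compounds plus 20 nM camptothecin for at least 48 h at 37 C; viability read as ATP content by CellTiter-Glo luminescence.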
Numbers without * were called inactive. Only some compounds are listed: those with a hit (about 19% of all), similar ones and a draw of the others. The call rests on the fitted dose curve; in most records, active means well fitted curve in the direction sought with a large enough effect; inconclusive means small, poorly fitted or top-dose-only effect, or another doubt; inactive means no such curve, though single readings can be large; an effect the other way counts as inactive or inconclusive. On the % scale 0 is the no-effect control and ±100 the full control effect; potency means the concentration at half of the fitted maximal effect.

Screening COc1ccc(NC(=O)c2c(C(F)(F)F)nn(C)c2SCc2ccccc2)cc1 returned VP16 counter 1.6%, RORgamma inh -0.3%, TDP1 inh 1.0%, TDP1 cell noCPT inconclusive and DT40 TDP1 CPT inconclusive.
`O=C(COC(=O)c1cccnc1Nc1ccccc1F)NCc1ccc2c(c1)OCO2` gave VP16 counter -0.3%, RORgamma inh inconclusive, TDP1 inh 7.1%, TDP1 cell noCPT -12.9% and DT40 TDP1 CPT -12.5%.
COc1ccccc1N1CCN(c2nc(CNC(=O)c3ccccc3F)nc3ccccc23)CC1 was read as TDP1 cell noCPT 8.2µM* and DT40 TDP1 CPT inconclusive.
COc1ccc(NC(=O)c2ccc(-c3ccc([N+](=O)[O-])cc3)o2)cc1 was read as VP16 counter -1.9%, RORgamma inh 4.7%, TDP1 inh -2.5%, TDP1 cell noCPT inconclusive and DT40 TDP1 CPT inconclusive.
O=C(NCc1ccc(Cl)cc1)NC1COc2ccccc2C1 (stereo not given) was read as TDP1 inh -5.4%, TDP1 cell noCPT -10.4% and DT40 TDP1 CPT -1.3%.
For Fc1ccccc1NC(=S)N(CCCN1CCOCC1)Cc1cccnc1 the results were VP16 counter 3.2%, RORgamma inh -15.8%, TDP1 inh -1.2%, TDP1 cell noCPT -12.3% and DT40 TDP1 CPT 0.5%.
For Cc1nc(N2CCN(C(=O)COc3ccccc3)CC2)c2c(C)c(C)sc2n1 the results were VP16 counter inconclusive, RORgamma inh 40.3%, TDP1 inh 1.0%, TDP1 cell noCPT inconclusive and DT40 TDP1 CPT inconclusive.
For CCc1cccc(CC)c1NC(=O)CN(C)S(=O)(=O)c1ccc2c(c1)n(C)c(=O)c(=O)n2C the results were TDP1 inh 6.4%, TDP1 cell noCPT -15.7% and DT40 TDP1 CPT -28.4%.
`O=C(/C=C/c1ccccc1Cl)Nc1ccc(-c2nnc3n2CCCCC3)cc1` gave VP16 counter -15.8%, RORgamma inh inconclusive, TDP1 inh 2.7%, TDP1 cell noCPT -7.9% and DT40 TDP1 CPT 14.9%.
`Cc1cccc(NC(=S)NCC(C)CSc2ccc(Cl)cc2)c1` (stereo not given) gave VP16 counter 5.62µM*, RORgamma inh 3.16µM*, TDP1 inh 1.2%, TDP1 cell noCPT 16.4µM* and DT40 TDP1 CPT inconclusive.
Cc1ccnc2nc(C(=O)OCC(=O)c3ccccc3)nn12 was read as TDP1 inh 2.1%, TDP1 cell noCPT -14.7% and DT40 TDP1 CPT 20.0%.
For CCOC(=O)N1CCC(N(C(=O)Nc2ccc(Cl)c(Cl)c2)C(C)CC)CC1 (stereo not given) the results were VP16 counter inconclusive, RORgamma inh 31.9%, TDP1 inh 1.1%, TDP1 cell noCPT 10.3µM* and DT40 TDP1 CPT 23.1µM*.
`COc1ccccc1C(C)NC(=O)c1cc(=O)[nH]c2ccccc12` (stereo not given) gave VP16 counter 0.4%, RORgamma inh -0.8%, TDP1 inh 0.0%, TDP1 cell noCPT -7.2% and DT40 TDP1 CPT -11.0%.
`CN(C)c1ccc(C=c2c3cc([N+](=O)[O-])ccc3n3c2cc(-c2ccccc2)[n+]3C)cc1` gave TDP1 cell noCPT 2.59µM* and DT40 TDP1 CPT 2.91µM*.
Screening COc1ccc(Nc2nc(N3CCCCC3)c3ccccc3n2)cc1 returned VP16 counter 7.08µM*, RORgamma inh 17.8µM*, TDP1 inh 6.2%, TDP1 cell noCPT 18.4µM* and DT40 TDP1 CPT 18.4µM*.
Cc1ccc(Cn2cc(S(=O)(=O)c3ccc(Cl)cc3)c(=O)c3cc(F)ccc32)cc1 was read as VP16 counter -9.1%, RORgamma inh 13.0%, TDP1 inh -3.2%, TDP1 cell noCPT 7.31µM* and DT40 TDP1 CPT -27.8%.

Screening data: PubChem, National Center for Advancing Translational Sciences (NCATS)
